Hits are enriched below; roughly 11% of the tested compounds scored in any of these assays.
PNC inhibitor: High Content Assay for Compounds that inhibit the Assembly of the Perinucleolar Compartment; PC3M PTB-GFP, PNC prevalence imaging, 16 h; active compounds read low; activity change (PNC), negative = inhibition, % at 10 µM; 140,000 compounds, 3.1% hits; AID 2417, 2010;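 active = readout at or below -70, meaning at least 70% loss of cells showing the perinucleolar compartment, a nuclear body marking cancer cells; inconclusive = readout between -30 and a set limit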
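Compounds are pinned in duplicate onto adhered PC3M cells stably expressing GFP-tagged PTB and incubated 16 h at 37 C. Cells are then fixed, nuclei stained with Hoechst, and PNC-positive cells counted.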
RGS12 GoLoco inh: qHTS Assay for Inhibitors of RGS12 GoLoco Motif Activity (Red Fluorophore). Guanine nucleotide-binding protein G(i) subunit alpha-1 (Homo sapiens), P63096. Gai1:RGS12 GoLoco peptide FP, rhodamine, 10 min. Potency, µM (highest dose often 61.6 µM), actives largely listed as inhibitors. 230,000 compounds, 0.44% hits. AID 880, 2007; active = well fitted inhibition curve with a large enough effect, not every such curve was filed as active; inactive = no such curve, though single readings can be large or run the other way; note: nearly all actives have a fitted effect of over 30% in size
Target sequence (P63096 whole entry, looked up): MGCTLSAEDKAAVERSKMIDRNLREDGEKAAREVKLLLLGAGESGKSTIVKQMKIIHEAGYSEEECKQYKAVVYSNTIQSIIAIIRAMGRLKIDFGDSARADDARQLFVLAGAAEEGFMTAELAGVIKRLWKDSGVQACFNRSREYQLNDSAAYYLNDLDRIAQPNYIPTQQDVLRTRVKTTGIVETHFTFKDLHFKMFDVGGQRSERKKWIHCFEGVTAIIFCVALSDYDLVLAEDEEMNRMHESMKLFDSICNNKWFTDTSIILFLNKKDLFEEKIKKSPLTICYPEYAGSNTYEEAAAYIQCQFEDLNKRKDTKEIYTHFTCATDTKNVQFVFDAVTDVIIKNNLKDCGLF
HPGD block: qHTS Assay for Inhibitors of HPGD (15-Hydroxyprostaglandin Dehydrogenase) | purified HPGD, NADH fluorescence kinetic, PGE2 substrate | 150,000 compounds, 4.3% hits | 15-hydroxyprostaglandin dehydrogenase [NAD(+)] (Homo sapiens), P15428 | Potency, µM, usual class: inhibitors; active = well fitted inhibition curve with a large enough effect, not every such curve was filed as active; inconclusive = small, poorly fitted or top-dose-only effect, or another doubt; inactive = no such curve, though single readings can be large or run the other way
Target sequence (P15428 whole entry, looked up): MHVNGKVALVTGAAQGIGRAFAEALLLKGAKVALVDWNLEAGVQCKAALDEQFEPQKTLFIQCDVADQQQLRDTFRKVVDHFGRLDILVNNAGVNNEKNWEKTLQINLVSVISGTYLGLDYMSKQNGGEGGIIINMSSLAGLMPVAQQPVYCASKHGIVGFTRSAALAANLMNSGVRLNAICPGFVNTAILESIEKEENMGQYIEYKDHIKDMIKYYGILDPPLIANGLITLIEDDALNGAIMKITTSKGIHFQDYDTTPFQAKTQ
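NADH formation kinetics: reaction with 30 uM PGE2 and 1 mM NAD+ (final), 20 nM enzyme, Tris-HCl pH 8 with Tween 20, after 15 min compound preincubation at room temperature. Fluorescence change, last versus first of five reads.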
ALDH1A1 block: qHTS Assay for Inhibitors of Aldehyde Dehydrogenase 1 (ALDH1A1); AID 1030, 2008; Aldehyde dehydrogenase 1A1 (Homo sapiens), P00352; Potency, µM (top dose mostly 75.3 µM), actives largely listed as inhibitors; 220,000 compounds, 7.3% hits; Purified ALDH1A1, NADH fluorescence, propionaldehyde substrate; active = well fitted inhibition curve with a large enough effect, not every such curve was filed as active; inconclusive = small, poorly fitted or top-dose-only effect, or another doubt; inactive = no such curve, though single readings can be large or run the other way
HttQ103 aggreg: qHTS Multiplex Assay to Identify Dual Action Probes in a Cell Model of Huntington: Aggregate Formation (GFP). PC12 HttQ103-GFP aggregates, Acumen cytometry, 40 h. 220,000 compounds, 1.1% hits. Potency, µM (series often up to 46.1 µM), hits mostly inhibitors; note: nearly all actives have a fitted effect of over 60% in size
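Using laser scanning cytometry, GFP-positive aggregates were counted after lysis of PC12 cells induced with 100 nM tebufenozide to express HTT exon 1 Q103–GFP. Compounds were tested in titration.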
HTT cytoprotect: qHTS Multiplex Assay to Identify Dual Action Probes in a Cell Model of Huntington: Cytoprotection (ATP) | Potency, µM (highest dose often 56.4 µM), usual class: activators | 230,000 compounds, 0.14% hits | PC12 HTT-Q103 induced, cytoprotection, ATP luminescence, 40 h; note: nearly all actives have a fitted effect of over 45% in size
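Compounds added alongside 100 nM tebufenozide, which induces toxic Q103 huntingtin exon 1-GFP in stable PC12 cells; surviving cells quantified by luminescent ATP measurement. Medium: phenol red-free DMEM, 5% equine and 5% calf serum.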
Large screens that a line does not name were inactive. Unless noted, calls come from the whole dose curve; as a rule, active = well fitted curve in the direction sought with a large enough effect; inconclusive = small, poorly fitted or top-dose-only effect, or another doubt; inactive = no such curve, though single readings can be large; an effect the other way counts as inactive or inconclusive.

CCNc1nc(NCC)n2c(SCC(=O)Nc3ccc(C(F)(F)F)cc3[N+](=O)[O-])nnc2n1	PNC inhibitor inconclusive
CC(C)CCC1(CCNC(C)c2cccs2)CCOC(C)(C)C1 (stereo not drawn)	none (no result: PNC inhibitor, HPGD block, ALDH1A1 block)
CC(=C1C(=O)c2ccccc2C1=O)N1CCN(Cc2ccccc2)CC1	PNC inhibitor inconclusive, ALDH1A1 block 10µM
O=C(NC1CCCCC1)C(c1cccnc1)N(C(=O)c1csnn1)C1CCCC1 (stereo not drawn)	PNC inhibitor -100
O=C(c1cccs1)N1CCc2ccccc21	PNC inhibitor inconclusive
CCOC(=O)N1CCN(C(=O)Nc2sc3nc4n(c(=O)c3c2C)CCC(C)CC4)CC1 (stereo not drawn)	ALDH1A1 block 13µM
COc1ccc(CC(C)NCC(O)c2ccc(O)c(NC=O)c2)cc1 (stereo not drawn)	none (no result: PNC inhibitor, RGS12 GoLoco inh, HPGD block, ALDH1A1 block)
COc1ccccc1Cn1[nH]nnc1=S	ALDH1A1 block 4µM (no result: PNC inhibitor, HPGD block)
CCOC(=O)C1(CCc2ccccc2)CCN(Cc2cccc3nccnc23)CC1	ALDH1A1 block inconclusive (no result: PNC inhibitor, HPGD block)
Cc1cnc(C(=O)OCC(=O)N(Cc2ccccc2)C(C)C)cn1	none (no result: PNC inhibitor, HPGD block)
Cc1ccc(Nc2c([N+](=O)[O-])cc(C(=O)N3CC(=O)Nc4ccccc43)cc2[N+](=O)[O-])c(C)c1	HPGD block 16µM
COc1cc2c(cc1OC)C(c1cc3cc4c(cc3[nH]c1=O)OCO4)N(C(=O)C1CC1)CC2 (stereo not drawn)	PNC inhibitor -100, HPGD block inconclusive, ALDH1A1 block inconclusive
O=[N+]([O-])c1cccc(CSc2ncnc3ccccc23)c1	ALDH1A1 block 22.4µM, HTT cytoprotect 2.24µM (no result: PNC inhibitor, HPGD block)
Cc1ccccc1S(=O)(=O)c1c(C)cc(C)n(CC(C)C)c1=O	ALDH1A1 block 7.94µM
O=C(NC(=S)Nc1ccc(CN2CCOCC2)cc1)c1cccc([N+](=O)[O-])c1	PNC inhibitor -100.0, ALDH1A1 block 12.6µM
Cc1nc(CS(=O)(=O)c2ccccc2)cc(Sc2ccc(Cl)cc2Cl)n1	PNC inhibitor inconclusive, ALDH1A1 block inconclusive
CC(C)Oc1ccc(C(=O)NC(=S)Nc2ccc(CN3CCOCC3)cc2)cc1	ALDH1A1 block 7.08µM
O=C(NCc1ccccn1)C1CCCN(Cc2cnn(-c3ccccc3)c2-n2cccc2)C1 (stereo not drawn)	none
COc1ccc(C(CC(=O)NCc2ccco2)c2ccc(F)cc2)cc1 (stereo not drawn)	HPGD block 15.8µM
Cc1cnc(C(=O)Nc2cccc3cccnc23)cn1	HPGD block inconclusive, ALDH1A1 block inconclusive, HttQ103 aggreg 0.89µM
Cc1nn(Cc2ccccc2)c(C)c1/C=N/NC(=O)CNc1cccc(C(F)(F)F)c1	HTT cytoprotect inconclusive
CC1=C(Cl)C2=NS(=O)(=O)CCN2C=C1Cl	ALDH1A1 block inconclusive, HttQ103 aggreg 0.112µM (no result: PNC inhibitor, HPGD block, HTT cytoprotect)
Cc1ccc(NC(=O)CN2C(=O)N/C(=C/c3cccn3-c3ccc(C(=O)O)cc3)C2=O)cc1	HPGD block 25.1µM
O=C1CCCC=C1[C@@H](O)COCc1ccccc1	none (no result: PNC inhibitor, RGS12 GoLoco inh, HPGD block, HttQ103 aggreg)
O=C(O)C[C@H]1OCC=C2C[N@@+]3([O-])CC[C@]45c6ccccc6N[C@@H]4[C@@H]1[C@H]2C[C@H]53	none (no result: PNC inhibitor, HttQ103 aggreg)
Cn1c(N)c(C(=O)Nc2ccc3ccccc3c2)sc1=S	HPGD block 8.9µM, ALDH1A1 block 13µM
COC(C(=O)Nc1ccc(Br)cc1F)c1ccccc1 (stereo not drawn)	ALDH1A1 block 10µM (no result: PNC inhibitor, HPGD block)
COC(=O)[C@@H]1CCCN1C(=O)[C@@H](C)CO	none (no result: PNC inhibitor, RGS12 GoLoco inh, HPGD block, HttQ103 aggreg)
CCOc1ccc(NC(=O)CN2CCN(CC(=O)Nc3cc(OC)cc(OC)c3)CC2)cc1	ALDH1A1 block 11.2µM
COc1ccc(N(C)S(=O)(=O)c2cccc(C(=O)NCC3CCCO3)c2)cc1 (stereo not drawn)	ALDH1A1 block inconclusive, HttQ103 aggreg inconclusive
Cn1cc(S(=O)(=O)N2CCN(C(=O)c3ccco3)CC2)c(=O)n(C)c1=O	none
O=C(CSc1nnc(Cc2ccccc2)o1)c1ccccc1	none (no result: PNC inhibitor, HPGD block)
COC(=O)/C(=C\Nc1ccc(Oc2ccc(F)cc2F)nc1)NC(=O)c1ccccc1	none (no result: PNC inhibitor, HPGD block, ALDH1A1 block)
CCCOc1ccc2c(=O)c(-c3cc(C(=O)OC)oc3C)c(C)oc2c1	ALDH1A1 block inconclusive
